For 17 compounds, composite z-score and composite Z-score results are on record in PubChem BioAssay.

One assay deals with Albumin (Bos taurus) (UniProt P02769). Description: bovine serum albumin binders on microarray, profiling panel, artefact control for SMM control protein annotation, biochemical, small-molecule microarray, Alexa647 label, 635/667 nm fluorescence (AID 1118).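 Further: score merges 667 nm emission intensity and signal-to-noise per printed compound spot.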 The settings on record: BSA-A647 binding, fluorescence 635 nm, higher = more signal.
Chain of Albumin (Bos taurus) (P02769 whole entry, looked up): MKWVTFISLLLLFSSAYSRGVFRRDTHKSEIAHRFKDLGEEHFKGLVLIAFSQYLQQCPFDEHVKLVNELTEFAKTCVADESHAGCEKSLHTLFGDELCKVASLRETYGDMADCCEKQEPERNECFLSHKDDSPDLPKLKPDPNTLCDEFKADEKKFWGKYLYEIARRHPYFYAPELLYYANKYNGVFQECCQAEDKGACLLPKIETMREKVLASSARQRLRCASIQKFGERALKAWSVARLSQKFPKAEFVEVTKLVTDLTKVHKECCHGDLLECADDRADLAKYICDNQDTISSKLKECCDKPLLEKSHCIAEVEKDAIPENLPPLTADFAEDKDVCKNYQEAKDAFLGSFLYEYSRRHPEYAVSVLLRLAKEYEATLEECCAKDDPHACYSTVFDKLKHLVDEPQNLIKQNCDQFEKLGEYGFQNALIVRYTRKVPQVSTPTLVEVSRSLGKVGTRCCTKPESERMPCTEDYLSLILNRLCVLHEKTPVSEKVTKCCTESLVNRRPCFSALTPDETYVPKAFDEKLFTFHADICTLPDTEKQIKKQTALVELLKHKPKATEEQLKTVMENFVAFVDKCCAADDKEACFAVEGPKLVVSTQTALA
Assay [1] in a line: small-molecule microarray binders of probe aXIP, primary screen, biochemical, NeuroSMM set, 635/667 nm fluorescence (AID 1119).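 Further: probe is the protein aXip251-270 applied at 1 µg/mL to compound-printed slides; binding of probe to printed compounds measured as 667 nm fluorescence plus signal to noise.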 The settings on record: higher = more signal, called active from +8 up or from −8 down.
A short description of assay [2]: small-molecule binders of probe aNOTCH3, primary screen, biochemical, small-molecule microarray, 635/667 nm fluorescence (AID 1120).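 Further: probe is a biotin-tagged antibody raised against NOTCH3 rather than NOTCH3 protein; score merges spot fluorescence near 667 nm with spot signal to noise.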 Particulars: higher = more signal.
A short description of assay [3]: small-molecule binders of probe aNOTCH2, primary screen, biochemical, small-molecule microarray, 635/667 nm fluorescence (AID 1121).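 Further: score merges feature fluorescence read at 667 nm with its signal to noise.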 The settings on record: higher = more signal.
Assay [4] concerns the target Carbonic anhydrase 2 (Homo sapiens) (UniProt P00918). Description: CAII small-molecule binders, profiling panel, biochemical, small-molecule microarray, Alexa647-labelled CAII (AID 1122). The settings on record: CAII-A647 binding fluorescence, higher = more signal.
A short description of assay [5]: COS7 lysate on small-molecule microarray, probe aHis, 635 nm (AID 1123).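 Further: z-score combines 667nm fluorescence intensity with signal-to-noise per printed compound spot.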 Particulars: COS7 cell lysate, fluorescence, higher = more signal.
A short description of assay [6]: compound binding in COS7 lysate, probe aLAP1, primary screen, cell lysate, small-molecule microarray (AID 1124).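 Further: lysate comes from COS7 cells expressing LAP1 and is applied at 0.3 µg/mL; score merges spot fluorescence near 667 nm with signal-to-noise over triplicate slides.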 The settings on record: probe aLAP1, fluorescence, higher = more signal.
For another assay, the system named is Sam68 (KHDRBS1). Description: Sam68 small-molecule binders, primary screen, biochemical, small-molecule microarray, 635 nm fluorescence (AID 1125).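 Further: score merges 667 nm channel intensity with signal to noise over triplicate slides.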 Particulars: small-molecule microarray binding, higher = more signal.
In assay [7] the test system is Chordin-like protein 2 (CHRDL2). Description: CHRDL2 small-molecule binders, primary screen, biochemical, small-molecule microarray, 635 nm fluorescence (AID 1126).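 Further: printed compound slides probed with Chrdl2 protein at 4 µg/mL for 1 h at 4 C; score merges 667 nm emission intensity with signal to noise over three replicate slides.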 The settings on record: small-molecule microarray binding, fluorescence 635 nm; higher = more signal.
The target of assay [8] is Concanavalin-A (Canavalia ensiformis) (UniProt P02866). Description: ConA small-molecule binders, primary screen, artefact control for SMM control protein annotation, biochemical, small-molecule microarray, Alexa647 label, 635 nm (AID 1127).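 Further: z combines 667 nm emission intensity with signal-to-noise across three replicate slides.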 The settings on record: ConA-A647 binding fluorescence, higher = more signal.
Chain of Concanavalin-A (Canavalia ensiformis) (P02866 whole entry, looked up): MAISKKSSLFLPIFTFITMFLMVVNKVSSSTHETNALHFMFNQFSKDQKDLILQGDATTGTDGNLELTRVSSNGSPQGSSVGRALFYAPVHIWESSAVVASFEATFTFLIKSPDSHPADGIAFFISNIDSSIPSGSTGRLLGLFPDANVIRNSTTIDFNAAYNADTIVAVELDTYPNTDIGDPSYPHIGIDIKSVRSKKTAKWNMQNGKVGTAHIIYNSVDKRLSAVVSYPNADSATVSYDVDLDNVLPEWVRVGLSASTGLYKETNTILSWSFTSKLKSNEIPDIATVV

SMILES strings stand for the structures. Calls of active or inactive are those of the source.

For `CC1CC/C=C\[C@H]2OC34C=CCN(Cc5ccccc5)C(=O)[C@H]3N(CCCCCCO)C(=O)[C@@H]4C2C(=O)O1` (stereo not given in full), the composite z-score was 0.434 in the assay with Albumin (Bos taurus); -0.383 in assay [2]; -0.133 in assay [3]; 0.895 in assay [4]; 0.42 in assay [5]; 0.718 in assay [6]. Also, the values for the composite z-score (with Sam68 (KHDRBS1); in assay [7]; in [8]) were -0.957, -0.993 and -1.45, respectively. In addition, the composite Z-score in assay [1] was -0.213 (inactive).
Consider `O=C1O[C@@H](c2ccccc2)[C@@H](c2ccccc2)N2[C@@H](c3ccc(OCCO)cc3)[C@]3(C(=O)Nc4ccc(C#CCCO)cc43)[C@@H](C(=O)O)[C@H]12`, for which the composite z-score is 0.559 in the assay with Albumin (Bos taurus); 0.955 in assay [2]; 0.516 in [3]; 0.746 in assay [4]; 2.2 in assay [5]; 0.636 in assay [6]. In addition, the composite z-score with Sam68 (KHDRBS1) was determined as 1.28; in [7], 1.02; in [8] it was 1.15. The composite Z-score in assay [1] was 0.919 (inactive).
For the compound `COc1ccc(C(O)C2C=CC3C(=O)NC(=O)C3N2Nc2ccc(Cl)cc2Cl)c2ccccc12` (stereo not given), the composite z-score was determined as 0.678 with Albumin (Bos taurus); 0.0328 in assay [2]; 0.0856 in assay [3]; 0.602 in assay [4]; 1.94 in [5]; 0.709 in [6]. In addition, the values for the composite z-score (in the assay on Sam68 (KHDRBS1); in assay [7]; in [8]) were 0.35, -0.359 and 0.934, respectively. For the same compound, in [1], the composite Z-score was 0.309 (inactive).
For `C=C1C(=O)C=C2CN(C(=O)c3ccccc3)[C@@](Cc3ccc(OC)cc3)(C(=O)OC)[C@@H]12`, the composite z-score was 1.07 with Albumin (Bos taurus); 0.711 in [2]; 0.11 in assay [3]; 0.523 in [4]; 3.32 in [5]; 0.471 in assay [6]. The composite z-score was 1.3 with Sam68 (KHDRBS1), -0.639 in assay [7] and 1.14 in assay [8]. In addition, the composite Z-score in assay [1] was 0.579 (inactive).
Turning to `Cc1ccc(S[C@]2(C(=O)NC3CC3)CC(=O)N(C(C)C)[C@@H]2c2ccc(CO)cc2I)cc1`, the composite z-score is 0.899 with Albumin (Bos taurus); -0.364 in assay [2]; -0.2 in assay [3]; 0.7 in assay [4]; 1.16 in assay [5]; 0.048 in [6]. The composite z-score was 0.238 in the assay on Sam68 (KHDRBS1), -1.06 in assay [7] and 0.0412 in assay [8]. The composite Z-score in assay [1] is -0.6 (inactive).
On to `C=C(COC)C(=O)CC[C@@H](OC(=O)c1ccccc1-c1ccccc1C(=O)O)c1ccc(OCCO)cc1`, for which the composite z-score in the assay with Albumin (Bos taurus) is -0.238; in [2] it was -0.0491; in assay [3], -0.154; in assay [4], 0.784; in [5] it was 0.113; in assay [6], 0.238. The composite z-score in the assay with Sam68 (KHDRBS1) is 0.576; in assay [7], 0.319; in [8], -0.0355. Further, the composite Z-score in assay [1] was 0.081 (inactive).
Regarding `CN(C)CCCC[C@@H]1NC(=O)[C@H]2C[C@@H](C(=O)O)[C@@H](c3ccc(O)cc3)N2C1=O`, the composite z-score amounted to 0.705 with Albumin (Bos taurus); 1.65 in assay [2]; 0.68 in [3]; 0.946 in assay [4]; 4.01 in assay [5]; 1.31 in [6]. Besides, the figures for the composite z-score (in the assay with Sam68 (KHDRBS1); in assay [7]; in assay [8]) were 1.33, 1.48 and 1.24, respectively. Also, in assay [1], the composite Z-score is 3.89 (inactive).
Regarding `O=C1O[C@H](Cc2ccccc2)[C@@H]2[C@H]3C=CCCC=C3CN2[C@H]1Cc1ccc(O)cc1`, the composite z-score in the assay with Albumin (Bos taurus) was -0.314; in assay [2], 0.0208; in assay [3], -0.122; in [4], 0.746; in assay [5], -0.265; in [6], -0.256. In addition, the composite z-score with Sam68 (KHDRBS1) is -1.09; in assay [7], -0.278; in assay [8], -0.211. For the same compound, in assay [1], the composite Z-score is -0.263 (inactive).
Turning to `COc1ccc([Si](C)(C)[C@@H]2[C@@H](CC(=O)N3CCC[C@H]3CO)O[C@]3(C(=O)N(Cc4ccc(N5CCOC5=O)cc4)c4ccccc43)[C@H]2C)cc1`, the composite z-score is 0.746 with Albumin (Bos taurus); -0.0362 in assay [2]; -0.136 in assay [3]; 0.408 in assay [4]; 1.02 in assay [5]; 0.373 in [6]. For the same compound, the figures for the composite z-score (in the assay with Sam68 (KHDRBS1); in [7]; in assay [8]) were 1.31, 0.509 and 0.884, respectively. Further, the composite Z-score in assay [1] was 0.408 (inactive).
As for `CN1C(=O)C2C(C1=O)C1C=C(c3ccc(CO)cc3)C2C(C2CC2)N1C` (stereo not given), the composite z-score with Albumin (Bos taurus) is 0.876; in [2] it was -0.0947; in [3] it was -0.0859; in assay [4], 0.431; in assay [5] it was -0.415; in [6] it was -0.0324. In addition, the values for the composite z-score (with Sam68 (KHDRBS1); in [7]; in assay [8]) were 0.164, 0.0323 and 0.0875, respectively. For the same compound, the composite Z-score in assay [1] was 0.111 (inactive).
In the case of `COC(=O)[C@@]1(Cc2ccccc2)N=C(c2ccc(OCCCO)cc2)O[C@H]1c1ccccc1CN=[N+]=[N-]`, the composite z-score was -0.158 with Albumin (Bos taurus); 0.0655 in [2]; -0.12 in assay [3]; 0.6 in assay [4]; 2.02 in [5]; -0.415 in assay [6]. The composite z-score was 1.2 in the assay on Sam68 (KHDRBS1), -0.111 in [7] and 0.505 in assay [8]. Further, the composite Z-score in assay [1] was 0.282 (inactive).
On to `COC(=O)[C@@]1(Cc2ccccc2)[C@H]2c3cc(C(=O)N(C)C)n(Cc4ccc(C(F)(F)F)nc4)c3C[C@H]2CN1C(=O)c1ccccc1`, for which the composite z-score in the assay with Albumin (Bos taurus) stood at 0.463; in assay [2] it was 0.39; in assay [3], 0.329; in assay [4], 0.849; in assay [5] it was 3.31; in assay [6], 0.427. The composite z-score was 1.3 in the assay on Sam68 (KHDRBS1), -0.43 in assay [7] and 0.715 in assay [8]. Besides, the composite Z-score in assay [1] is -0.031 (inactive).
Regarding `C=CCC(OC(C)=O)[C@@H]1[C@@H](N(Cc2ccc(-c3cccc(C(F)(F)F)c3)o2)C(=O)c2ccc(-c3ccccc3)cc2)c2cc(OCCCO)ccc2N1C(=O)c1ccc2ccccc2c1` (stereo not given in full), the composite z-score with Albumin (Bos taurus) is -0.192; in assay [2] it was 0.0445; in assay [3], -0.0707; in [4], 0.323; in [5], 0.234; in assay [6], -0.376. In addition, the results for the composite z-score (in the assay with Sam68 (KHDRBS1); in assay [7]; in [8]) were -0.689, 0.0823 and -0.654, respectively. Also, the composite Z-score in assay [1] was -0.0127 (inactive).
Take `CO[C@H]1O[C@H](CO)[C@@H](OC(=O)Nc2ccccc2-c2ccccc2)[C@H](OC(=O)Nc2ccccc2)[C@H]1OC(=O)Nc1ccccc1`: the composite z-score with Albumin (Bos taurus) was 0.167; in [2], 0.199; in [3] it was -0.0846; in [4] it was 0.701; in assay [5], 2.41; in assay [6] it was 0.268. Moreover, the composite z-score in the assay with Sam68 (KHDRBS1) was found to be 1.3; in assay [7], 0.697; in assay [8] it was 1.15. Further, the composite Z-score in assay [1] was -0.295 (inactive).
As for `COC(=O)C(CC#Cc1ccc2c(c1)[C@]1(C(=O)N2)[C@H](C(=O)NC[C@H](O)c2ccccc2)[C@H]2C(=O)O[C@H](c3ccccc3)[C@H](c3ccccc3)N2[C@@H]1c1ccccc1OCCO)C(=O)OC`, the composite z-score with Albumin (Bos taurus) was -0.119; in [2], 0.0779; in assay [3], -0.115; in assay [4], 0.376; in [5], 2.14; in [6] it was 0.298. The composite z-score was 1.25 in the assay with Sam68 (KHDRBS1), 0.557 in assay [7] and 1.01 in assay [8]. For the same compound, the composite Z-score in [1] is -0.154 (inactive).
Turning to `CC(C)OC(=O)CC(=O)CC(O)c1cccc([N+](=O)[O-])c1` (stereo not given), the composite z-score was 0.799 in the assay with Albumin (Bos taurus); 0.241 in assay [2]; -0.177 in assay [3]; 0.633 in [4]; 0.707 in [5]; -0.107 in [6]. Moreover, the composite z-score was determined as 1.22 with Sam68 (KHDRBS1), 0.01 in assay [7] and 0.828 in assay [8]. Also, the composite Z-score in [1] was -0.144 (inactive).
Consider `Cc1ccc(N2C(=O)c3ccccc3[C@](C)(C(=O)NCCCN(C)C)[C@@H]2c2ccc(CO)cc2)nc1`, for which the composite z-score with Albumin (Bos taurus) was 0.656; in [2], -0.0984; in [3], -0.13; in assay [4] it was 0.281; in assay [5], 0.93; in assay [6] it was -0.728. Further, the composite z-score with Sam68 (KHDRBS1) was 0.276; in assay [7], -1.19; in [8], 0.0368. For the same compound, the composite Z-score in assay [1] is -0.392 (inactive).
